# Measurements reported in PubChem BioAssay (NCATS).
# Unmarked numbers belong to inactive results. Calls come from the whole dose curve; as a rule, active = well fitted curve in the direction sought with a large enough effect; inconclusive = small, poorly fitted or top-dose-only effect, or effect the other way, or another doubt; inactive = no such curve, though single readings can be large or run the other way.
# Experiment: qHTS of Nrf2 Activators: LOPAC Validation (AID 624149); note: 0% is about no effect
# Conditions: Nrf2/ARE reporter cell assay; series mostly up to 46.1 µM; activation: at the top concentration
# From the text: Many diseases have some form of oxidative stress injury and ties to inflammation, causing a host of problems for the patient. The antioxidant response element (ARE) plays an important role in alleviating the harmful effects of oxidative stress. The antioxidant response element (ARE) is a transcriptional regulatory element involved in the activation of genes coding for a number of antioxidant proteins and detoxifying enzymes. These enzymes work in concert to protect tissues from oxidative insults and chemical toxicities in human hepatocytes and immune cells. The protective effects of ARE activation are primarily triggered through Nrf2 (NF-E2-related factor) binding to and activating AREs. It is known that Nrf2 controls the production of over 250 antioxidant and detoxification proteins (Hu et al., 2006), thereby protecting tissues by increasing cellular antioxidant content and suppressing inflammatory signaling pathways. The transcription factor Nrf2 is a central link between oxidative chemicals, such as phenolic antioxidants and electrophilic compounds, and the activation of ARE. Nrf2 levels are constitutively low as a consequence of its interaction with Keap1, which targets its degradation (Zipper and Mulcahy, 2002). Electrophiles react with key cysteine residues in Keap1, releasing Nrf2 and allowing its translocation to the nucleus. Once within the nucleus, Nrf2 complexes with coactivators such as p300, and binds to the AREs to induce gene transcription of cytoprotective enzymes, resulting in the prevention of toxicity. Activation of Nrf2 protects tissues by increasing cellular antioxidant content and suppressing inflammatory signaling pathways. Identifying novel and potent Nrf2 activators by using the AREc32 cell line to detect ARE activation by small molecules will lead to the identification and development of probes to study protective pathways in multiple tissues. These specific probes are essential to study the ARE pathway, and eventually to determine whether this pathway does activate genes that could protect against a host of diseases, including cardiovascular diseases, obesity, diabetes, Alzheimer's, and Parkinson's disease.
# This project's aim is to identify novel and potent Nrf2 activators by using the AREc32 cell line to detect ARE activation by small molecules, which will lead to the identification and development of probes to study the ARE pathway.
# NIH Chemical Genomics Center [NCGC]
# NIH Molecular Libraries Probe Centers Network [MLPCN]
# Assay Submitter (PI): Curtis Klaassen, University of Kansas Medical Center
# 5 uL of 1000 cells/well of AREc32_Fluc cells are seeded into 1536-well plate in OPTI-MEM medium with 5% FBS. The plates are incubated overnight at 37 deg C with 5% CO2. Then through pin tool transfer, 23 nL of compounds are added to each well before a 24 hr incubation at 37 deg C with 5% CO2. After the addition of 2.5 uL of Steady-Glo. the plates are kept at RT for 30 min, before they are read on the ViewLux
row,SMILES,activation [%]
1,Cc1ccc2c(c1)C(N1CCN(C)CC1)=Nc1cccnc1N2,6.84
2,O=C(O)/C(=C/c1c(C(=O)O)[nH]c2cc(Cl)cc(Cl)c12)c1ccccc1,-0.737
3,CC(C)(C)NCC(O)COc1cccc2[nH]c(=O)[nH]c12 (stereo not given),-1.4
4,NC1CONC1=O (stereo not given),0.734
5,CN1CCCC1CCOC(C)(c1ccccc1)c1ccc(Cl)cc1 (stereo not given),1.89
6,O=c1cc(-c2ccccc2F)[nH]c2cc3c(cc12)OCO3,0.912
7,Nc1ccc(-c2ccc3ccccc3n2)cc1,-1.67
8,O=c1[nH]ccc2c(O)cccc12,-1
9,N=C(N)c1ccc(OCCCCCOc2ccc(C(=N)N)cc2)cc1 (tested in a mixture with another compound),-2.09
10,CCCCCCN(CCCCCC)C(=O)Cc1c(-c2ccc(F)cc2)[nH]c2ccccc12,1.07
11,CC(N)=NCCCC[C@@H](N)C(=O)O,-2.06
12,C=CCNc1ncnc2ccc(Br)cc12,-2.28
13,C[C@H](NC(=O)/C(C#N)=C/c1ccc(O)c(O)c1)c1ccccc1,7.71
14,NC1(C(=O)O)CCCCC1,-2.5
15,NC/C=C\C(=O)O,-2.21
16,NC[C@@H]1O[C@H](c2ccccc2)Cc2c1ccc(O)c2O,1.48
17,[Li+],-2.75
18,CSc1nc(N)c2ncn([C@@H]3O[C@H](COP(=O)(O)OP(=O)(O)O)C(O)[C@H]3O)c2n1 (stereo not given in full),6.81
19,CN1C2CCC1CC(OC(c1ccccc1)c1ccccc1)C2 (stereo not given),1.1
20,Nc1ccc(N2C(=O)c3ccccc3C2=O)c(Cl)c1,0.566

row,SMILES,activation [%]
1,CC(C)(C)c1ccc(/C=C/C(=O)Nc2ccc3c(c2)OCCO3)cc1,-1.87
2,COc1cc2c(CCNC(C)=O)c[nH]c2cc1O,-1.76
3,Nc1nc2[nH]c(=O)cnc2c(=O)[nH]1,-1.99
4,COc1ccc(CCN(C)CCc2ccc(OC)c(OC)c2)cc1OC,-2.54
5,COc1ccccc1N1CCN(CCN(C(=O)c2ccc(F)cc2)c2ccccn2)CC1,-2.33
6,NC1(C(=O)O)CCc2cc(C(=O)O)ccc21 (stereo not given),0.611
7,O=c1ccn([C@@H]2O[C@H](COP(=O)(O)OP(=O)(O)O)[C@@H](O)[C@H]2O)c(=O)[nH]1,0.789
8,OCC1NCC(O)C(O)C1O (stereo not given),-3.61
9,O=C1C2C=CC=CC2=NC(=S)N1CCN1CCC(=C(c2ccc(F)cc2)c2ccc(F)cc2)CC1 (stereo not given),0.99
10,N[C@@H](CCC(=O)N[C@H](CSN=O)C(=O)NCC(=O)O)C(=O)O,-2.01
11,Cc1nc2n(c(=O)c1CCN1CCC(c3noc4cc(F)ccc34)CC1)CCCC2O (stereo not given),0.191
12,N=C(N)SCCc1cnc[nH]1,-1.08
13,NC(N)=NC(N)=Nc1cccc(Cl)c1,1.1
14,CC1CCN(CC[C@H]2CCCN2S(=O)(=O)c2cccc(O)c2)CC1,-2.48
15,O=c1onc2cnc3ccccc3n12,0.747
16,Fc1ccc(CN(C2=NCCN2)c2c(Cl)cccc2Cl)cc1,0.124
17,O=C(O)C1CCNCC1,-0.928
18,CC(=O)/C(C)=N/O,-1.17
19,COc1cc(C(O)C(=O)O)ccc1O (stereo not given),-1.2
20,C[C@H](O)C(=O)C1=Nc2c(nc(N)[nH]c2=O)NC1,-0.6
